# Source: the supplement of paper PMC13380429
# Tests used:
# [1] = tested on: Vero E6 infected with SARS-CoV-2; experiment: morphology score (similarity to uninfected cells); higher = more like uninfected cells; details: 24 h
# [2] = tested on: Vero E6 infected with SARS-CoV-2; experiment: SARS-CoV-2 infection rate relative to infected DMSO; higher = more infection, active = 60 or less; details: 24 h
structure (smiles),measurement,setting,value
CC(=O)NCCc1c[nH]c2ccccc12 [N-acetyltryptamine] (10 µM),morphology score,[1],0.0383
same,SARS-CoV-2 infection rate,[2],94.5% (inactive)
CCn1c(=O)c(-c2cc[nH]n2)cc2c(C)nc(N)nc21 [voxtalisib] (0.833333 µM),morphology score,[1],0.00591
same,SARS-CoV-2 infection rate,[2],109% (inactive)
Cc1ccc2c(c1)C(=O)[C@]1(O)CCN(c3ccccc3)C1=N2 (racemic) [blebbistatin-(+/-)] (10 µM),morphology score,[1],0.464
same,SARS-CoV-2 infection rate,[2],90.8% (inactive)
Nc1cccc2c1C(=O)N(C1CCC(=O)NC1=O)C2=O (stereo unspecified) [pomalidomide] (10 µM),morphology score,[1],-0.074
same,SARS-CoV-2 infection rate,[2],108% (inactive)
Cc1c(C(=O)NN2CCOCC2)nn(-c2ccc(Cl)cc2Cl)c1-c1ccc(I)cc1 (10 µM),morphology score,[1],0.11
same,SARS-CoV-2 infection rate,[2],87.5% (inactive)
CN1CCN(C(c2ccccc2)c2ccccc2)CC1 [cyclizine] (10 µM),morphology score,[1],-0.126
same,SARS-CoV-2 infection rate,[2],108% (inactive)
CCN(CC)CCCCNc1ncc2cc(-c3cc(OC)cc(OC)c3)c(NC(=O)NC(C)(C)C)nc2n1 (0.833333 µM),morphology score,[1],0.13
same,SARS-CoV-2 infection rate,[2],107% (inactive)
c1ccc(N2CCN(CCCOc3ccc4c(c3)OCO4)CC2)cc1 (10 µM),morphology score,[1],0.0822
same,SARS-CoV-2 infection rate,[2],101% (inactive)
C[N+]1(C)CCC(=C(c2ccccc2)c2ccccc2)CC1 [diphemanil] (10 µM),morphology score,[1],-0.00596
same,SARS-CoV-2 infection rate,[2],95.5% (inactive)
CNCCC(Oc1ccccc1OC)c1ccccc1 (stereo unspecified) [nisoxetine] (10 µM),morphology score,[1],0.135
same,SARS-CoV-2 infection rate,[2],96.5% (inactive)
Cc1sc(C)c2c1CCC=C2c1c[nH]cn1 (10 µM),morphology score,[1],0.165
same,SARS-CoV-2 infection rate,[2],94% (inactive)
C[C@@H](c1ncncc1F)[C@](O)(Cn1cncn1)c1ccc(F)cc1F [voriconazole] (10 µM),morphology score,[1],0.0199
same,SARS-CoV-2 infection rate,[2],101% (inactive)
CC(C)N(CCC(=O)c1ccc2ccccc2c1)Cc1ccccc1 (10 µM),morphology score,[1],0.0866
same,SARS-CoV-2 infection rate,[2],104% (inactive)
CCN(CC)CCNC(=O)c1ccc(N)cc1 [procainamide] (10 µM),morphology score,[1],0.00737
same,SARS-CoV-2 infection rate,[2],116% (inactive)
"CCCC(O)C(CC)CO (stereo unspecified) [2-ethyl-1,3-hexanediol] (0.833333 µM)",morphology score,[1],-0.095
same,SARS-CoV-2 infection rate,[2],116% (inactive)
Nc1ncnc2c1ncn2[C@@H]1O[C@H](COP(=O)(O)OP(=O)(O)OP(=O)(O)OP(=O)(O)OC[C@H]2O[C@@H](n3cnc4c(N)ncnc43)[C@H](O)[C@@H]2O)[C@@H](O)[C@H]1O [diadenosine-tetraphosphate] (10 µM),morphology score,[1],0.0713
same,SARS-CoV-2 infection rate,[2],108% (inactive)
O=C(O)c1cc(=O)c2ccccc2[nH]1 [kynurenic-acid] (10 µM),morphology score,[1],0.122
same,SARS-CoV-2 infection rate,[2],97% (inactive)
Clc1cccc(-n2nnnc2NCc2ccccc2Oc2ccccn2)c1Cl (10 µM),morphology score,[1],-0.0586
same,SARS-CoV-2 infection rate,[2],110% (inactive)
COc1ncc(-c2ccc3nccc(-c4ccnnc4)c3c2)cc1NS(=O)(=O)c1ccc(F)cc1F (0.833333 µM),morphology score,[1],-0.0933
same,SARS-CoV-2 infection rate,[2],110% (inactive)
Cc1cc(-c2nc3cc(F)ccc3s2)ccc1NC(=O)[C@@H](N)CCCCN [phortress] (10 µM),morphology score,[1],-0.32
same,SARS-CoV-2 infection rate,[2],120% (inactive)
CCCCCCCC(=O)N[C@H](CN1CCCC1)[C@H](O)c1ccc2c(c1)OCCO2 [eliglustat] (10 µM),morphology score,[1],0.2
same,SARS-CoV-2 infection rate,[2],92.5% (inactive)
Cc1cc2nc3c(=O)[nH]c(=O)nc-3n(C)c2cc1C=O (10 µM),morphology score,[1],0.102
same,SARS-CoV-2 infection rate,[2],100% (inactive)
COc1cc(C(=S)N2CCOCC2)ccc1O [vanitiolide] (10 µM),morphology score,[1],0.152
same,SARS-CoV-2 infection rate,[2],102% (inactive)
Cc1ccccc1N(C)C(=O)c1ccc([S+]([O-])c2nccs2)c([N+](=O)[O-])c1 (stereo unspecified) (0.833333 µM),morphology score,[1],-0.0736
same,SARS-CoV-2 infection rate,[2],81% (inactive)
C[N+](C)(C)CC[N+]1(C)Cc2c(Cl)c(Cl)c(Cl)c(Cl)c2C1 [chlorisondamine-diiodide] (10 µM),morphology score,[1],0.224
same,SARS-CoV-2 infection rate,[2],90.5% (inactive)
CCN(CCCOc1ccc2c(Nc3cc(CC(=O)Nc4cccc(F)c4)[nH]n3)ncnc2c1)CCOP(=O)(O)O [barasertib] (0.833333 µM),morphology score,[1],0.0323
same,SARS-CoV-2 infection rate,[2],112% (inactive)
OC[C@H]1O[C@@H](n2cnc3c(NC4CCCC4)nc(Cl)nc32)[C@H](O)[C@@H]1O [2-chloro-N6-cyclopentyladenosine] (10 µM),morphology score,[1],0.106
same,SARS-CoV-2 infection rate,[2],95% (inactive)
COc1cc2cc(c1Cl)N(C)C(=O)C[C@H](OC(=O)C(C)C)[C@]1(C)O[C@@H]1[C@H](C)[C@@H]1C[C@@](O)(NC(=O)O1)[C@H](OC)/C=C/C=C(\C)C2 [ansamitocin-p-3] (0.833333 µM),morphology score,[1],-0.108
same,SARS-CoV-2 infection rate,[2],114% (inactive)
